NCOA1 inh: SRC1 coactivator transcriptional activity inhibitors, primary screen, cell-based, luminescence. Nuclear receptor coactivator 1 (Homo sapiens), Q15788. HEK293 GAL4-SRC1 luciferase reporter. inhibition, % at 3.6 µM. 0.12% of 360,000 active;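 active = inhibition above the campaign mean plus 3 SD, with each screening campaign given its own cutoff, cut at about 60% in these data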;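 also: 0% = DMSO treated cells and 100% = gossypol at 36 µM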
NCOA2 inhibitor: inhibition of GAL4-SRC2 driven luciferase reporter, primary screen, SRC2 inhibitor project, cell-based, luminescence; Nuclear receptor coactivator 2 (Homo sapiens), Q15596; HEK293 GAL4-SRC2 luciferase reporter; inhibition, % at 9 µM; 0.17% of 370,000 active; AID 651957, 2012;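 active = inhibition above the mean inhibition of all tested compounds plus 3 SD, set per campaign, cut at about 52% in these data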;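 also: 0% = DMSO treated cells and 100% = cells given Gossypol at 36 µM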
LRH-1 inv ag: LRH-1 (NR5A2) inverse agonists, primary screen, cell-based, luminescence, HEK293T, StAR-luciferase reporter; AID 602396, 2012; Nuclear receptor subfamily 5 group A member 2 (Homo sapiens), O00482; 0.13% of 360,000 active; inhibition, % at 3.6 µM; LRH-1 transfected, 24 h;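 active = inhibition above the mean inhibition of all tested compounds plus 3 SD, cut at about 73% in these data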;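 also: 0% = DMSO wells and 100% = reporter-only cells lacking LRH-1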
SRC3 inh: SRC3 coactivator transcriptional activity inhibitors, primary screen, cell-based, luminescence. Nuclear receptor coactivator 3 (Homo sapiens), Q9Y6Q9. HEK293 GAL4-SRC3 luciferase reporter. inhibition, % at 3.6 µM. 0.17% of 360,000 active;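 active = inhibition above a per-campaign cutoff, the mean of all compounds plus 3 SD, cut at about 60% in these data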;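 also: 0% = DMSO-treated cells and 100% = gossypol-treated cells at 36 µM; higher means less SRC3-driven luciferase light from the GAL4 reporter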
COUP-TFII inh: NR2F2 transcriptional activity inhibitors, primary screen, cell-based, luciferase reporter, HEK293T, luminescence; COUP transcription factor 2 (Homo sapiens), P24468; HEK293T NGFI-A luciferase reporter; inhibition, % at 8.6 µM; 0.7% of 370,000 active; AID 686940, 2013;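 active = inhibition above a per-plate cutoff, mean inhibition of test wells between control levels plus 3 SD, cut at about 38% in these data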;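 also: cells cotransfected with COUP-TFII expression vector driving the NGFI-A reporter; 0% = median of COUP-TF2 test wells and 100% = reporter-only cells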
The depositor's hits bear a star; . = no result given. Compounds with a hit are over-represented: about 0.84% of the library has one in this group of screens.

SMILES	NCOA1 inh	NCOA2 inhibitor	LRH-1 inv ag	SRC3 inh	COUP-TFII inh
COc1cc(C=CC(=O)c2cc(OC)c(OC)c(OC)c2)cc(OC)c1OC	50.9	68.2*	51.0	63.5*	16.0
CCCCn1c2c(c(=N)c3ccccc31)CCC2	-65.0	-11.2	-19.4	21.3	-7.6
C=C1C(=O)[C@]23C[C@H]1CCC2[C@@]1(C)C(C[C@@H]3O)[C@](C)(C(=O)OC)CC[C@@H]1O (some centres undefined)	43.0	63.6*	47.9	40.4	27.2
CCOc1cc2c(cc1OCC)C(c1ccc(OC)cc1)N(c1ccccc1)C(=O)C2 (centres undefined)	-28.0	-21.4	75.6*	-33.2	2.7
CC/C(=N/O)C(=O)c1ccc(Br)cc1	-3.6	14.3	2.0	-1.0	-7.6
COC(=O)c1ccc(C(=O)NC2CCCc3c2cnn3-c2ccccc2F)nc1 (centres undefined)	1.1	-4.3	30.8	5.6	8.8
COc1cc(C(=O)NCc2ccc(S(N)(=O)=O)cc2)ccc1OCC(=O)Nc1cccc(C(F)(F)F)c1	-18.0	-5.0	13.4	-4.0	0.3
COC(=O)[C@H](CC(C)C)N(CCCc1cn(Cc2ccc(C)cc2)nn1)S(=O)(=O)c1ccccc1Br	.	12.6	.	.	6.5
COc1cccc2nc3c(C(=O)NCCN(C)C)cccc3cc12	63.4*	-101.6	22.9	56.3	-47.5
CCCCCCCCN1C(=O)[C@@H](CC(=O)NCCCOCCCC)C[C@@]2(C(=O)OC)C1=C[C@H](C(C)(C)C)O[C@@H]2C	.	-24.9	.	.	2.9
O=C(CCCN1C(=O)/C(=C/c2ccccc2Cl)SC1=S)NNC(=O)c1ccncc1	31.6	57.9*	17.5	36.5	37.0
CN1CCN(CCCNC(=O)c2ccc3c(Cl)c4c(nc3c2)CCCC4)CC1	-1.4	-11.9	-8.0	14.5	2.6
CCCCCCCCN1C(=O)[C@@H](CC(=O)NCCCOC)C[C@@]2(C(=O)OC)C1=C[C@H](C1CCCC1)O[C@@H]2C	.	-16.2	.	.	20.4
Cc1nc(S(=O)(=O)N(C)c2ccccc2)c(C#N)c(C)c1Cl	17.9	53.9*	14.1	31.2	14.5
COc1ccc(C(=O)c2ccc(CC(=O)O)s2)cc1	-16.9	52.3*	12.6	11.9	21.8
COc1ccccc1/C=C/C(=O)c1c2c(c(C)[nH]c1=O)CCCC2	30.7	58.0*	12.2	65.3*	4.4
CCCCCCCCCn1c2c(c(=N)c3c1CCC3)CCCC2	49.6	.	89.2*	81.3*	.
CCC1(O)C(=O)OCc2c1cc1n(c2=O)Cc2cc3cc(O)ccc3nc2-1 (centres undefined)	50.6	34.4	91.5*	77.6*	35.3
C[C@H](O)[C@@H]1C(=O)N2CCc3c([nH]c4c(-c5ccccc5)cccc34)[C@@H]2C[C@@H]1N(C)C(=O)NC1CCCCC1	.	3.6	.	.	7.1
COC(=O)c1cc2c(c3c4cc(OC)ccc4n(S(=O)(=O)c4ccc(OC)cc4)c13)C(=O)N(Cc1ccccc1OC)C2	.	-8.0	.	.	-4.0
O=c1[nH]cnc2c1nnn2C1OC(CO)C(O)C1O (centres undefined)	41.0	22.8	84.6*	60.7	-9.9
CN(C)CCNC(=O)c1cccc2nc3c(ccc4ccccc43)nc12	65.9*	-79.8	33.3	32.2	-40.4
CN(C)c1ncnc2c1nnn2C1OC(CO)C(O)C1O (centres undefined)	63.7*	30.9	97.7*	68.8*	-79.5
COc1ccc(NC(=O)Cc2ccccc2)cn1	8.6	-45.3	11.5	3.5	3.7
COc1cccc(CC(=O)N(Cc2ccccc2)c2ccccc2C(=O)Nc2cc(OC)ccc2OC)c1	.	-5.4	.	.	20.2
SMILES	NCOA1 inh	NCOA2 inhibitor	LRH-1 inv ag	SRC3 inh	COUP-TFII inh
CCCCCCCCC[n+]1cccc2c3ccccc3ccc21	57.9	.	95.8*	71.3*	.
C=CCSc1nsc(NC(=O)Nc2ccc(F)cc2)n1	17.1	-0.9	21.5	54.9	53.6*
C/C(=N\Nc1ccc2nncn2n1)c1ccccn1	73.3*	19.2	17.2	75.6*	-20.6
S=c1[nH]nc(C2CCCCC2)n1/N=C/c1ccncc1	70.5*	46.3	16.1	69.2*	24.5
CCn1c(C)nc2cc(-c3nc4n(n3)Cc3ccccc3-4)ccc21	90.7*	.	94.8*	85.9*	.
CC(C)C[C@H](NC(=O)C1CCCC1)C(=O)N1CCC[C@H]1C(=O)NCc1ccccc1	.	-17.6	.	.	4.8
Cc1ccnc(NC(=O)CCCOc2cc(=O)n(C)c3ccccc23)c1	-4.1	-13.1	73.9*	39.6	-21.1
O=C(c1cccnc1Cl)N1CCC(Oc2cccnc2)CC1	.	-8.8	.	.	9.3
C=CC(=O)Nc1ccc(Nc2nc(NC3CCC(N(C)C)CC3)nc3c2ncn3C(C)C)cc1 (centres undefined)	86.3*	.	97.0*	83.9*	.
O=C(N/N=C/c1cc2c3c(c1O)CCCN3CCC2)c1ccccc1O	65.8*	6.8	63.1	68.5*	-27.7
COc1ccc(Br)cc1S(=O)(=O)NNC(=O)c1c(C)nc2ccccn12	10.6	-17.6	-7.1	10.7	4.5
Cc1ccc2cc(CN(Cc3ccco3)S(=O)(=O)c3c(C)ccc4nsnc34)c(=O)[nH]c2c1	-1.2	77.2*	-23.8	-4.8	-2.7
O=C(c1cc(COc2cccc3cccnc23)on1)N1CCC[C@H]1CO	-2.5	-41.5	-9.6	-19.4	-4.5
O=C(COC(=O)c1cccc(NS(=O)(=O)c2ccc(F)c(F)c2)c1)NC(=O)NC1CCCC1	-4.3	-26.0	-3.2	16.2	1.1
O=C(CC(Nc1ccc(Cl)cc1Cl)C(=O)O)c1ccccc1 (centres undefined)	62.9*	51.6	30.2	64.5*	20.4
CCOC(=O)c1ccc(-c2ccc(N3C(c4cccc(OC)c4)=Cc4ccc(F)cc4C3CC(C)=O)cc2)cc1F (centres undefined)	.	59.6*	20.7	.	16.5
COC(=O)C1=C(C)N(Cc2ccc(Cl)cc2)C(=S)NC1c1ccc(Br)cc1 (centres undefined)	.	-8.4	.	.	8.2
Nc1cc(-c2cccc(Br)c2)nn1Cc1ccccc1	-16.1	-3.4	5.5	8.1	4.4
Cc1ccsc1CN(C)C(=O)CN1C(=O)NC(c2ccccc2)(c2ccccc2)C1=O	0.1	4.8	-13.5	9.4	13.0
Nc1[nH]c(C(=O)c2ccccc2)c(-c2cccc3ccccc23)c1C(=O)NCc1ccc(Cl)cc1Cl	.	-6.8	.	.	-24.3
CCCCCCCCN1C(=O)[C@@H](CC(=O)NCCCOCCCC)C[C@@]2(C(=O)OC)C1=C[C@H](COCc1ccccc1)O[C@@H]2C	.	7.4	.	.	-10.2
CC(=O)O[C@@H]1C=C[C@@H](C#Cc2ccc(C(C)(C)C)cc2)O[C@@H]1COC(=O)NC(C)C	.	17.0	.	.	16.4
Cn1c(=O)cc(OCCCC(=O)Nc2cc(Br)ccn2)c2ccccc21	.	.	.	.	34.2
